The panel holds about 83,000 compounds, 20% with a hit somewhere; the sample as a whole holds those more often.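 Growth was measured after 48 h exposure to one concentration of compound in 96-well plates. Values under 10 count as active.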 Unmarked numbers belong to inactive results. The source made the active and inactive calls.

Some test systems named below: T-47D breast; BT-549 breast; MDA-MB-435 melanoma; SW-620 colon; MCF7 breast; HCT-116 colon; HCC-2998 colon; KM12 colon.
Assay in all cases: NCI-60 one-dose screen, 48 h (100 = growth as untreated, 0 = no growth, -100 = all killed)
Conditions in all cases: 10 µM unless noted

In the case of `Cc1cc(NCCN(C(C)C)C(C)C)nc(/N=C(\N)Nc2ccc(Cl)c(C(F)(F)F)c2)n1`, the growth was -54.3% (active) with T-47D breast; -64.6% (active) in the experiment with BT-549 breast; -73.9% (active) in the experiment with MDA-MB-435 melanoma; -89.7% (active) in the experiment on SW-620 colon; -78.4% (active) with MCF7 breast; -100% (active) in the experiment with HCT-116 colon. The results for the growth in the experiment with HCC-2998 colon and in the experiment on KM12 colon were -96.7% (active) and -92.6% (active), respectively.
With `Cc1ccc(=O)n(-c2ccc(Br)cc2F)c1`, the growth is 93.7% with T-47D breast; 94.5% in the experiment with BT-549 breast; 100% with MDA-MB-435 melanoma; 103% in the experiment on SW-620 colon; 92.6% in the experiment on MCF7 breast; 105% in the experiment with HCT-116 colon. Besides, the figures for the growth in the experiment with HCC-2998 colon and in the experiment on KM12 colon were 106% and 103%, respectively.
Regarding `N#Cc1c(N)nc2c(c1N)C(c1ccc(Cl)cc1)C1=C(CCCC1=O)N2c1sc2c(c1C#N)CCCC2` (stereo not drawn), the growth in the experiment on T-47D breast is 96.8%; in the experiment on BT-549 breast it was 96.1%; in the experiment on MDA-MB-435 melanoma it was 112%; in the experiment with SW-620 colon, 107%; with MCF7 breast, 99.7%; in the experiment with HCT-116 colon it was 70.8%. The growth in the experiment on HCC-2998 colon was 90.3%; in the experiment with KM12 colon, 89.7%.
With `Cc1[nH]n(C(=O)c2ccncc2)c(=O)c1N=Nc1ccc(S(=O)(=O)Nc2ccncn2)cc1`, the growth in the experiment on T-47D breast is 113%; in the experiment with BT-549 breast, 127%; with MDA-MB-435 melanoma, 117%; in the experiment with SW-620 colon it was 108%; in the experiment with MCF7 breast, 102%; with HCT-116 colon, 92.6%. The values for the growth with HCC-2998 colon and in the experiment on KM12 colon were 113% and 109%, respectively.
In the case of `CN1C(=O)C2(NN=C(c3cccc4ccccc34)S2)c2ccccc21` (stereo not drawn), the growth was 5.27% (active) with T-47D breast; 30.1% in the experiment with BT-549 breast; 57.8% in the experiment on MDA-MB-435 melanoma; 35.5% with SW-620 colon; 24% in the experiment on MCF7 breast; 14.8% in the experiment on HCT-116 colon. Moreover, the growth was 51.7% with HCC-2998 colon and 30.8% with KM12 colon.
For the molecule `C=CC(C)(O)CCC1C(=C)CCC2C(C)(C)CCCC12C` (stereo not drawn), the growth in the experiment on T-47D breast was 99.4%; in the experiment on BT-549 breast it was 111%; in the experiment with MDA-MB-435 melanoma, 107%; with SW-620 colon, 111%; in the experiment with MCF7 breast it was 92.7%; in the experiment with HCT-116 colon it was 107%. In addition, the growth with HCC-2998 colon is 99.5%; with KM12 colon, 99.8%.
With `Nc1nccc2c1ccn2-c1cccc(NC(=O)c2ccc(N3CCOCC3)c(C(F)(F)F)c2)c1`, the growth with T-47D breast is 45.7%; in the experiment with BT-549 breast it was -5.74% (active); in the experiment on MDA-MB-435 melanoma, 2.02% (active); in the experiment on SW-620 colon it was 25.5%; with MCF7 breast, 16%; in the experiment with HCT-116 colon it was 7.23% (active). Moreover, the growth in the experiment on HCC-2998 colon was 23.9%; in the experiment on KM12 colon it was -14.5% (active).
For `COc1ccc2c(c1)C(=O)/C(=C/c1cccc(OCC(=O)c3ccccc3)c1)O2`, the growth is -31.7% (active) in the experiment on T-47D breast; -15.9% (active) with BT-549 breast; 38% in the experiment with MDA-MB-435 melanoma; -82.7% (active) in the experiment with SW-620 colon; 32% in the experiment with MCF7 breast; 0.433% (active) in the experiment with HCT-116 colon. In addition, the growth is -71.2% (active) in the experiment with HCC-2998 colon and 71.7% in the experiment on KM12 colon.
As for `Nn1c(CN2CCN(c3cc4c(cc3F)c(=O)c(C(=O)O)cn4C3CC3)CC2)n[nH]c1=S`, the growth is 98.3% with T-47D breast; 112% in the experiment with BT-549 breast; 97.9% with MDA-MB-435 melanoma; 105% in the experiment with SW-620 colon; 93.4% with MCF7 breast; 102% in the experiment with HCT-116 colon. The results for the growth in the experiment with HCC-2998 colon and in the experiment on KM12 colon were 92.7% and 103%, respectively.
Regarding `Nc1n[nH]c2cccc(C#Cc3cccc(NC(=O)c4cccc(C(F)(F)F)c4)c3)c12`, the growth with T-47D breast was 25.3%; in the experiment with BT-549 breast, 46.2%; with MDA-MB-435 melanoma it was 30.1%; in the experiment on SW-620 colon, 46.1%; in the experiment with MCF7 breast it was 39.9%; in the experiment with HCT-116 colon, 9.05% (active). Also, the growth in the experiment with HCC-2998 colon was 26.2%; in the experiment on KM12 colon, 38.5%.
Take `NS(=O)(=O)c1ccc(Nc2nc(O)c(/C=C3\C=Nc4ccccc43)s2)cc1`: the growth was 99.3% with T-47D breast; 108% in the experiment on BT-549 breast; 107% with MDA-MB-435 melanoma; 99.6% in the experiment on SW-620 colon; 94.2% in the experiment with MCF7 breast; 92.7% with HCT-116 colon. The growth is 116% with HCC-2998 colon and 95.6% in the experiment on KM12 colon.
As for `N#CC1=C(N)Oc2c(ccc3ccccc23)C1c1cc(=O)oc2ccc(Cl)cc12` (stereo not drawn), the growth is 47.7% in the experiment on T-47D breast; 49% with BT-549 breast; -43.2% (active) in the experiment on MDA-MB-435 melanoma; 29.6% with SW-620 colon; 19.7% with MCF7 breast; 12.7% in the experiment on HCT-116 colon. In addition, the growth was 36.6% in the experiment on HCC-2998 colon and 21.5% in the experiment with KM12 colon.
On to `COc1ccc(/C=C/C(=O)c2ccc(NC(=O)CSc3nnc(-c4cc(OC)c(OC)c(OC)c4)o3)cc2)cc1`, for which the growth was -44.5% (active) in the experiment with T-47D breast; -3.02% (active) in the experiment on BT-549 breast; -39.2% (active) in the experiment with MDA-MB-435 melanoma; -61.5% (active) in the experiment with SW-620 colon; -30.8% (active) in the experiment with MCF7 breast; -76.4% (active) in the experiment with HCT-116 colon. The growth in the experiment with HCC-2998 colon is -72% (active); with KM12 colon, -91.8% (active).
On to `C/C(=N\N=C1/SCC(=O)N1c1ccccc1)c1ccco1`, for which the growth with T-47D breast was 114%; in the experiment with BT-549 breast it was 127%; in the experiment with MDA-MB-435 melanoma, 88.6%; in the experiment with SW-620 colon, 109%; in the experiment on MCF7 breast, 53.7%; in the experiment on HCT-116 colon, 92.7%. Also, the growth is 109% in the experiment with HCC-2998 colon and 103% with KM12 colon.
On to `Cc1ccc(Cn2cc(COc3ccc4c5ccnc(C)c5n(CCCc5ccccc5)c4c3)nn2)cc1`, for which the growth with T-47D breast is 89.9%; in the experiment on BT-549 breast, 90.1%; in the experiment with MDA-MB-435 melanoma, 106%; with SW-620 colon, 89.5%; with MCF7 breast, 86.2%; in the experiment with HCT-116 colon, 60%. Further, the figures for the growth in the experiment on HCC-2998 colon and in the experiment on KM12 colon were 102% and 97.9%, respectively.
Take `COc1ccc(CNc2nc3ccccc3c3c(=O)c4ccccc4sc23)cc1OC`: the growth in the experiment on T-47D breast was 93.5%; with BT-549 breast, 103%; in the experiment with MDA-MB-435 melanoma, 91.7%; in the experiment on SW-620 colon, 73.7%; with MCF7 breast it was 73.9%; with HCT-116 colon it was 68.8%. The growth is 94% in the experiment on HCC-2998 colon and 79.8% with KM12 colon.

The record behind these values is PubChem BioAssay (NCI).
